The whole screen tested about 68,000 compounds, of which about 2,700 (4%) showed an effect of 50% or more. The sample as a whole holds a higher share of strong results than the screen did.

This assay has as its system Plasmodium berghei. The assay is described as follows: Screen against P. berghei liver stage (PbLuc), transformed with Luciferase, at 2uM. In kind it is functional, HepG2. The following applies: tested at 2 uM.
Regarding `NC(=O)c1cn[nH]c1C1CCCN1C(=O)c1cnccn1` (stereo not drawn), the INHIBITION is listed as 39.5%.
Next, `O=C1NCC(C(=O)Nc2ncc(Cc3cccc(F)c3)s2)N1` (stereo not drawn): 3.06%; `CSc1ccc(NC(=O)Cc2cccc(O)c2)nc1`: 55.36%; `CC(=O)NCCC1CCCCN1S(=O)(=O)c1cccc(C#N)c1` (stereo not drawn): -7.53%.
Turning to `CC(C)Cc1nc(CO)n(-c2ccc3c(c2)OCCO3)n1`, the INHIBITION worked out at 31.8%.
On to `CC(C)COC(C)C(=O)N1CCCC1` (stereo not drawn), for which the INHIBITION amounted to 52.6%.
As to `FC(F)(F)C1CCc2nnc(CNCc3cccs3)n2C1` (stereo not drawn), the INHIBITION was found to be 58.98%.
Regarding `CCc1nn(-c2cc(Oc3cc(C)ccc3C)nc(C)n2)c(N)c1C#N`, the INHIBITION is reported as 16.91%.
Then `CS(=O)(=O)N1CCCC(Cc2ccnc(Nc3ccccn3)c2)C1` (stereo not drawn), with 3.38%; and `NC(=O)COc1cccc(CN2CCCC2c2ccc[nH]2)c1` (stereo not drawn), with -4.58%; and `Cc1cc(C(=O)N2CCC(c3nccn3Cc3ccncc3)CC2)no1`, with 17.75%.
As for `CN1CCC2(CC1)CN(Cc1ccc(C3CCCCO3)o1)CCCN2C` (stereo not drawn), the INHIBITION came to -83.94%.
Regarding `COCCn1cc(C(=O)N2CCCC2c2cccc(C)c2)ccc1=O` (stereo not drawn), the INHIBITION was 9.5%.
Consider `O=C(C1CCC1)N1C[C@@H]2CN(c3ccccc3)C(=O)[C@@H]2C1`, for which the INHIBITION was determined as 49.07%.
For `Cc1cc(C)c(C(=O)N2CCCC(C(=O)CCc3ccccc3)C2)cn1` (stereo not drawn), the INHIBITION is reported as 0.73%.
Then `Cc1cc(-c2cnc(N3CCOCC3)nc2-c2ccc(C)s2)on1`, with 8.09%; and `Cc1ccc(NC(=O)Nc2cnc(N3CCN(C)CC3)nc2)cc1`, with -4.34%; and `CC(C)Oc1ccc(C(=O)N2CC[C@H](O)[C@@H](n3ccnc3)CC2)cc1`, with 52.69%.
For `CC(C)c1cc(N[C@H](C(N)=O)C(C)C)n2nccc2n1`, the INHIBITION is on record as -48.3%.
Next, `C[C@@H](O)[C@H](NC(=O)c1csc2nc(-c3ccccc3F)cn12)C(N)=O`: 16.95%; `CCCc1cc(CN(C)C2CC(C)(C)NC(C)(C)C2)n[nH]1`: 62.51%; `O=C(NCC(=O)N1CCN(c2ccccc2)CC1)c1sccc1C1CC1`: -31.42%.
Then `O=C(c1cc(CC2(NCc3ccccc3)COC2)no1)N1CCCCC1`, with 56.76%.
Then `CCNC(=O)[C@@H]1C[C@H](N)CN1C(=O)c1c[nH]c2ccccc12`, with 22.16%; and `CCc1noc(CN(CC(=O)N2CCCCC2)c2ccc(C)cc2)n1`, with 38.67%.
In the case of `CN1CCN(C)C2(CCN(Cc3ccc(C4CCCCO4)o3)CC2)C1` (stereo not drawn), the INHIBITION was -6.27%.
For `Cc1cn(CC(=O)NC2CCC(C(=O)O)CC2)c2ccccc12` (stereo not drawn), the INHIBITION was 0.13%.
With `CN(C)C(=O)Cc1ccccc1NCc1noc(-c2ccccc2)n1`, the INHIBITION is listed as 22.19%.
`c1csc(-c2noc(CCCNC3CCc4ncnn4C3)n2)c1` (stereo not drawn): the INHIBITION was -15.69%.
As to `Cc1cc(C)cc(C(=O)NCCCNc2ncccn2)c1`, the INHIBITION is given as 29.13%.
For `CC(C)c1cc(NC2CCCN(C(=O)c3cccs3)C2)ncn1` (stereo not drawn), the INHIBITION is recorded as -13.8%.
As to `O=C(NC[C@H]1C[C@@H]2CN(C(=O)c3ccco3)C[C@@H]2O1)c1ccsc1`, the INHIBITION came out at 34.93%.
Consider `Cc1cccc(CN2CCCCC23CCNC3)n1` (stereo not drawn), for which the INHIBITION came out at 22.16%.
For the compound `Cc1noc(CN2CCCC(Cn3nc(C)nc3C)C2)n1` (stereo not drawn), the INHIBITION was determined as 72.31%.
Turning to `CN(CCc1ccccc1)Cc1c(C2CCNCC2)[nH]c2ncccc12`, the INHIBITION is on record as 2.56%.
Take `COc1ccc(CN2CCc3ncnc(OC(C)C)c3CC2)cc1`: the INHIBITION is reported as 10.69%.
Next, `CCc1ccc(S(=O)(=O)Nc2cn(C)cc(Br)c2=O)cc1`: 11.28%.
For `CCc1nnc(NC(=O)NCCN(C)C(=O)OC(C)(C)C)s1`, the INHIBITION was -23.06%.
In the case of `O=C(c1ccc2[nH]c(=O)[nH]c2c1)N1CCC(Nc2cccnn2)CC1`, the INHIBITION came to 53.45%.
As to `CC(C)c1nc(C2CCCN2Cc2ccno2)no1` (stereo not drawn), the INHIBITION was -9.3%.
Consider `CCOc1ncccc1C(=O)N1CCCCC1c1nccs1` (stereo not drawn), for which the INHIBITION is reported as 67.59%.
As to `CC(C)(C)c1cc(CNC(=O)c2cc(COc3ccccc3)[nH]n2)[nH]n1`, the INHIBITION is -103.13%.
As to `Cc1ccccc1CS(=O)(=O)CC(=O)N(C)Cc1ccccc1`, the INHIBITION was 34.25%.
Consider `Cc1nnc(NC(=O)NCCN(C(=O)OC(C)(C)C)C2CC2)s1`, for which the INHIBITION was -25.33%.
`Cc1ccc2nc(C3CCCN3Cc3csc(C)n3)[nH]c2c1` (stereo not drawn): the INHIBITION was 29.53%.
In the case of `CNC(=O)c1cccnc1N1CCN(Cc2ccccc2)C(CCO)C1` (stereo not drawn), the INHIBITION is on record as -4.52%.
For the compound `COC(=O)C1CCCN1C(=O)c1ccc(Br)cc1F` (stereo not drawn), the INHIBITION turned out to be 61.96%.
`CCOC[C@H]1CC[C@H]2[C@H](CCN2C(=O)c2ccncc2F)O1`: the INHIBITION came out at 0.82%.
As to `Cc1nc2c(c(N(C)Cc3ccccc3-n3cccn3)n1)CCNCC2`, the INHIBITION came to -19.21%.
Then `O=C(C1CC1)N1CCN(C(=O)C2CC(=O)N(c3ccccc3Br)C2)CC1` (stereo not drawn), with 10.42%; and `CCOCC1CN(Cc2ccoc2)Cc2nn(C)cc21` (stereo not drawn), with -55.93%; and `COc1cccc(C(=O)N2CC[C@@H]3[C@H](CC2)N(C)CCS3(=O)=O)c1`, with -14.21%.
For the compound `COCCN1CCN(C(C)C(=O)Nc2ccnn2C(C)C)CC1` (stereo not drawn), the INHIBITION is on record as 23.86%.

The values are drawn from ChEMBL document CHEMBL4513216, “Probing the Open Global Health Chemical Diversity Library for Multistage-Active Starting Points for Next-Generation Antimalarials” (ACS Infect Dis, 2020).
